Molecules are shown by their SMILES. Among all 330,000 compounds or so, about 1,900 (0.58%) were called active. Inconclusive results (about 4%) are left out. These entries were drawn from the full list. Entries with a potency or affinity are not part of this list. Values without a mark were called inactive. Cut-off read from the data, not from the text of the source: inconclusive = inhibition above about 70% without an active follow-up result; inactive = below that.

This assay is described as follows: M. tuberculosis growth inhibition, HTS (AID 449762).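 Note: bacterial growth assessed after seven days of incubation.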 The conditions noted are these: M. tuberculosis H37Rv growth inhibition, 7H9 media; at 25 µM; hits give high values.
Regarding `COC(=O)C1=C(COc2ccc(C=O)cc2OC)NC(=O)NC1c1cc(C)ccc1C` (stereo not given), the inhibition (as a rule, the change of the read-out against control, counted positive when it falls) was -8.91%. For `Cc1cc(C)c2oc(=O)cc(CN3CCC(C)CC3)c2c1`, the inhibition is 5.8%. As for `Cc1coc2c(C)c3oc(=O)c(CCC(=O)N4CCC(C(=O)NCCCC(=O)O)(c5ccccc5)CC4)c(C)c3cc12`, the inhibition is 5.29%.

Regarding `CC12CCC(C(=O)Nc3cccnc3)(CC1=O)C2(C)C` (stereo not given), the inhibition was -6.21%.

As for `O=C(NN(c1ccccc1)c1ccccc1)c1ccc([N+](=O)[O-])o1`, the inhibition is 56.9%.

With `O=C(NCC1CCCO1)c1ccc([N+](=O)[O-])o1` (stereo not given), the inhibition was -10.8%. `C=CCn1c(SCC(=O)NCC2CCCO2)nc2scc(-c3ccccc3)c2c1=O` (stereo not given): the inhibition is -12.7%.

`CCOCCCNC(=S)NCCCNc1nc2cc3c(cc2cc1C#N)OCO3`: the inhibition is -2.17%. Take `Cc1ccc(C(=O)/C=C/Nc2ccc(S(=O)(=O)Nc3cc(C)nc(C)n3)cc2)cc1`: the inhibition is 4.23%.

In the case of `CCOc1cc(/C=N/NC(=O)C(=O)Nc2cc(Cl)ccc2C)ccc1O`, the inhibition is 5.58%. `CC(=O)c1cnn(-c2ccccc2)c1C`: the inhibition is -0.96%. Consider `Cc1c(C(=O)NCc2ccccc2)cnn1-c1ccccc1`, for which the inhibition was 0.38%. Regarding `O=C(NN=C1CCCCCC1)c1ccc(Cl)s1`, the inhibition was -7.6%.

As to `O=C(Nc1ccc(N2CCN(C(=O)c3ccccc3F)CC2)cc1)c1cncc(Br)c1`, the inhibition is 32.6%. Under `COc1ccc(NC(=O)CN(C)CC(=O)N(C)C2(C#N)CCC(C)CC2)cc1` (stereo not given) stands 6.58%.

Regarding `O=C1Nc2ccccc2/C1=N\c1sc2c(c1C(=O)Nc1ccccc1)CCCC2`, the inhibition was -6.89%. On to `COc1ccc(-c2noc(N3CCC(C(=O)Nc4ccccc4F)CC3)n2)cc1`, for which the inhibition is -6.51%.

Take `CSc1nc(C)c2c(n1)N(c1ccc(F)cc1)CC2`: the inhibition was 5.53%.

As for `COc1ccc(N2CCc3c(C)nc(SC)nc32)cc1`, the inhibition was 37.6%. Consider `Cc1cccc(NC(=O)Cn2nnc(-c3cccs3)n2)c1C`, for which the inhibition is 4.16%. Regarding `Cc1cc2ccccc2c(=O)n1CC(=O)NCC(=O)N1CCN(c2ccccc2)CC1`, the inhibition was 3.46%. In the case of `CC12CCC(C(=O)N3CCCCCC3)(OC1=O)C2(C)C` (stereo not given), the inhibition is 0.66%.

With `O=C(c1ccc2nc(N3CCOCC3)sc2c1)N1CCCC1`, the inhibition is -5.7%. For `O=C(c1ccc2nc(N3CCOCC3)sc2c1)N1CCN(C(=O)c2ccco2)CC1`, the inhibition is -6.14%. With `Cc1ccc(S(=O)(=O)N(C)c2ccc(OCC(=O)Nc3ccc(C(=O)N(C)C)cc3)cc2)cc1C`, the inhibition is -1.34%. For `Cn1cc(C(=O)N/N=C/C2=C(N3CCOCC3)C(=C/c3ccc([N+](=O)[O-])cc3)/CC2)ccc1=O`, the inhibition was 2.15%. In the case of `COc1cc(C(=O)NC(=S)Nc2ccc3[nH]c(=O)[nH]c3c2)cc(OC)c1OC`, the inhibition was 5.44%.

In the case of `COCCCN1C(=O)C(=O)/C(=C(/O)c2ccc(OC)cc2)C12C(=O)N(C)c1ccccc12` (stereo not given), the inhibition was 0.02%. With `O=C(/C=C\c1cccs1)c1c(O)ccc2ccc(=O)oc12`, the inhibition is 69.8%. To `CCN(CC)S(=O)(=O)c1ccc2oc(SCC(=O)NC3CC3)nc2c1` belongs -7.6%. Under `CCN(CC)S(=O)(=O)c1ccc2oc(SCC(=O)NCc3ccccc3)nc2c1` stands -7.94%; under `COC(=O)C1=C(C)N(c2ccc(OC)cc2)C(=O)/C1=C\c1cccs1`, -1.06%; under `CC(=O)c1ccc(OCC(=O)c2cc(C)n(-c3ccc4c(c3)OCO4)c2C)cc1`, -1.32%. On to `O=C(c1cc(Br)ccc1Cl)N1CCN(c2ncccn2)CC1`, for which the inhibition was 6.19%. `COCCN(C(=S)Nc1cccc(C)c1C)C(C)c1ccco1` (stereo not given): the inhibition is 4.25%. Regarding `CCCNC(=O)C(Cc1ccccc1)NC(=O)c1ccc(C(C)(C)C)cc1` (stereo not given), the inhibition is -2.64%. Regarding `CC(=O)C1=C(O)C(=O)N(c2cccc(Br)c2)C1c1ccc(Br)cc1` (stereo not given), the inhibition was 1.06%. Under `COc1ccc(-c2noc(CSc3nc(-c4ccccc4)cc(=O)[nH]3)n2)cc1` stands -1.49%; under `NC1=NC2(CCCC2)n2c(nc3ccccc32)N1`, 1.5%; under `CC1CCC2(CC1)N=C(N)Nc1nc3ccccc3n12` (stereo not given), 11.2%. On to `O=C(O)c1cc(-c2ccccc2)nc2ccccc12`, for which the inhibition is -1.59%. Consider `c1ccc(-c2cc3c(ccc4nonc43)nn2)cc1`, for which the inhibition was -0.15%. For `COc1cc(C(=O)NCC(c2cccs2)N2CCOCC2)cc(OC)c1OC` (stereo not given), the inhibition was 7.52%. As for `COc1ccc2c(c1)O/C(=C\c1ccco1)C2=O`, the inhibition is -4.09%. Regarding `CCC(=O)Oc1ccc2c(c1)O/C(=C\c1ccco1)C2=O`, the inhibition is 6.29%. Turning to `Cc1ccccc1OCC(O)Cn1c(N2CCCCC2)nc2c1c(=O)[nH]c(=O)n2C` (stereo not given), the inhibition is 6.49%. As for `Cc1cc(C)nc(-n2ncc3c2CC(c2ccccc2C)CC3=O)n1` (stereo not given), the inhibition is 3.74%. With `Cc1ccc(-c2cc(-c3ccc(C)cc3O)[nH]n2)cc1`, the inhibition is 17.4%. Turning to `Cc1ccc(O)c(-c2cc(-c3ccccc3F)[nH]n2)c1`, the inhibition was 33.9%. On to `O=C1CN(C(=O)COC(=O)CCC(=O)c2ccc(F)cc2)c2ccccc2N1`, for which the inhibition is -6.63%. On to `CCOCCn1c(CN2CCN(C(=O)c3ccco3)CC2)nc2c1c(=O)n(C)c(=O)n2C`, for which the inhibition is 5.24%. For the compound `COc1cc(C(=O)OC2CC3CCC2(C)C3(C)C)ccc1OC(C)=O` (stereo not given), the inhibition was -10.7%. As to `COCc1cc(=O)[nH]c(Cc2c(Cl)cccc2Cl)n1`, the inhibition is 3.62%. `O=c1cc(-c2ccccc2)nc(Cc2c(Cl)cccc2Cl)[nH]1`: the inhibition was 8.31%.

As to `O=C(NCc1ccccn1)C(=O)Nc1cc2c3c(c1)CC(=O)N3CCC2`, the inhibition is 5.14%.

Turning to `COc1ccc(C(=O)OCC(=O)c2cc(OC)ccc2OC)c(OC)c1`, the inhibition was -2.93%. In the case of `COc1cccc(C(=O)OCC(=O)c2ccc(Br)s2)c1`, the inhibition is -2.52%. `CSc1nc2nc(-c3ccc(F)cc3)c(CCN3CCN(C)CC3)cn2n1`: the inhibition was -4.6%.

On to `CNc1nc(NCc2ccccc2)c2ccccc2n1`, for which the inhibition was 16.5%. Regarding `OCCNc1nc(NCc2ccccc2)c2ccccc2n1`, the inhibition is 5.73%. Consider `CC1(/[N+]([O-])=C/c2ccc(Cl)cc2Cl)CCCCC1=O` (stereo not given), for which the inhibition was 3.79%. To `O=C(Cn1c(CO)nc2ccccc21)NC1CCCCCC1` belongs -4.47%; to `COCCN(C(=O)c1csnn1)C(C(=O)NC1CCCC1)c1ccccc1F` (stereo not given), -6.7%.

As for `COC(=O)c1cnn(-c2nc(OC)cc(OC)n2)c1C`, the inhibition is 5.96%. On to `COc1cc(OC)nc(-n2ncc(OC)c(Br)c2=O)n1`, for which the inhibition is -1.81%. Under `CSc1ccc(CN2C(=O)NC3(CCCCCCC3)C2=O)cc1` stands 3.48%. Under `COc1cc2c(cc1O)CCN(C(=O)CSc1nncn1C)[C@@H]2C` stands -6.62%; under `O=C(NCc1cccc(Br)c1)C1CC(c2ccccc2C(F)(F)F)=NO1` (stereo not given), 1.36%.

For the compound `COC(=O)CCCCC1SCC(NC(=O)c2ccccc2)C1OC(C)=O` (stereo not given), the inhibition is 4.8%. As to `COC(=O)CCCCC1SCC(NC(=O)c2ccccc2)C1Cl` (stereo not given), the inhibition was -3.83%.

Consider `COC(=O)c1cc(C#N)c(N2CCN(C)CC2)nc1C`, for which the inhibition is -0.25%. As for `O=C(COc1ccccc1)NCC(=O)N1CCCCCC1`, the inhibition was -3.96%. Under `CCn1cc([N+](=O)[O-])c(C(=O)N2N=C(c3ccc(O)c(OC)c3)CC2c2ccccc2O)n1` (stereo not given) stands -14.8%; under `CCn1cc(Cl)c(C(=O)N2N=C(c3ccc4ccccc4c3)CC2c2ccccc2O)n1` (stereo not given), 0.64%. For `CC1CCN(C(=O)c2ncn(Cc3ccccc3)c2C(=O)N2CCC(C)CC2)CC1`, the inhibition is 5.23%. Consider `COc1ccccc1NC(=O)c1ccc(S(=O)(=O)N(C)C)cc1`, for which the inhibition is -13.6%. Take `COc1ccccc1OCCNC(=O)c1ccc(S(=O)(=O)N(C)C)cc1`: the inhibition was -2.93%. With `CC(C)CC(=O)NC(=S)Nc1ccccc1F`, the inhibition was -4.61%. Take `O=C(Nc1ccnc(-c2ccncc2)n1)c1ccc(Cl)cc1`: the inhibition is 11.3%. To `CN(CCOc1ccc(Cl)cc1)C(=O)CN1C(=O)NC2(CCCCC2)C1=O` belongs -0.72%. To `COc1ccc(NC(=O)C2CCN(Cc3cnn(-c4ccccc4)c3-n3cccc3)CC2)cc1OC` belongs -3.38%; to `COc1ccc(OC)c(NC(=O)C2CCN(Cc3cnn(-c4ccccc4)c3-n3cccc3)CC2)c1`, 61.3%; to `c1ccc(Nc2nc(N3CCCC3)nc(N3CCCC3)n2)cc1`, 17.2%. As for `c1ccc(Nc2nc(N3CCCCC3)nc(N3CCCCC3)n2)cc1`, the inhibition is 4.61%. To `O=C(CSc1nc2ccccc2o1)N1CCOCC1` belongs -2.89%. `Cc1c(NC(=O)C(c2ccccc2)c2ccccc2)cccc1C(=O)O`: the inhibition is 0.47%. Take `O=C(NC1CCCC1)C(c1ccc(F)cc1)N(Cc1ccc(F)cc1)C(=O)CCl` (stereo not given): the inhibition is 0.54%. For the compound `CCOC(=O)c1c(CC(C)C)csc1NC(C)=O`, the inhibition is -1.62%.

As for `CCOC(=O)c1c(CC(C)C)csc1NC(=O)C(C)C`, the inhibition is 1.18%. For the compound `Cc1cccc(NC(=O)c2ccc(S(=O)(=O)N3CCCCC3C)cc2)n1` (stereo not given), the inhibition was 8.6%. In the case of `O=c1[nH]c2ccccc2nc1/C=C(\O)C1CC1`, the inhibition is -0.58%. On to `O=C(C1CCN(S(=O)(=O)c2cccc3cccnc23)CC1)N1CCN(C2CCCC2)CC1`, for which the inhibition was -2.61%. In the case of `CC(NCc1ccc(N(C)C)cc1)C1CC2CCC1C2` (stereo not given), the inhibition was 0.02%. On to `c1cc(CNC2C3CC4CC(C3)CC2C4)ccn1` (stereo not given), for which the inhibition was 10.3%.

For `CNC(=O)c1ccc(NC(=O)Nc2ccccc2)cc1`, the inhibition is -1.42%.

These data come from PubChem BioAssay AID449762 (Southern Research Specialized Biocontainment Screening …, 2010).
